Out of some 38,000 compounds screened, about 1,200 (3.2%) showed an effect of 50% or more. The median lay at about -58%. This excerpt belongs to a sample that is enriched for strong results.

The results in this text go back to ChEMBL document CHEMBL3988442, “University of Dundee, Small-Polar-MMV Screening Library” (2021).

The test has as its system Plasmodium falciparum. Kind of test: Calibr Malaria Delayed Death Assay SOP. Format: functional, organism-based. The arrangement: scale not given: in the data most compounds retested in dose-response had high values. The conditions noted are these: concentration 4.99e-06 (unit not given; other assays of the set use mol/L).
Regarding `COc1cccc(CN2CC[C@H]3[C@@H](C2)[C@H](c2ccsc2)CN3C(C)=O)c1`, the “Percent Effect” value is 52.59%.
As to `CCNC(=O)[C@@H]1C[C@H](N)CN1c1cc(CC)nc(N(C)C)n1`, the “Percent Effect” value was -75.2%.
As for `CC(C)(C)CC(=O)Nc1cnn(-c2ccccc2S(C)(=O)=O)c1`, the figure is -5.765%; as for `O=C(NCC1CC1)c1nnc2ccc(Cl)cc2n1`, 9.063%; as for `CC(C)(C(=O)NCCC(=O)O)c1cccc(Br)c1`, -14.62%.
In the case of `CCOCCN1CCN(C(C)C(=O)Nc2ccnn2C(C)C)CC1` (stereo not drawn) it was -116%; in that of `Cc1ccc(CNC(C)c2nnc3n2CCCC3)o1` (stereo not drawn), -20.3%.
As for `O=C(NCc1nnnn1-c1ccccc1)c1ccc(C2CCCO2)s1` (stereo not drawn), the figure is -146%; as for `CCOC(=O)C1(CCOC)CCCN(Cc2nccn2CC)C1` (stereo not drawn), 6.985%.
As for `COc1cccc(CN2CC3(CCNCC3)CCC2=O)c1OC`, the “Percent Effect” value is listed as 6.381%.
In the case of `Cc1c(C(C)N)cnn1-c1cccc2ccccc12` (stereo not drawn) it was 74.08%; in that of `O=C(c1ccc(-c2ccoc2)nc1)N1CCCN(C2CCCCC2)CC1`, -100.8%.
For `CCOC(=O)[C@H]1[C@@H](O)C(=O)N(C)C12CCN(C(=O)CC(C)(C)C)CC2`, the “Percent Effect” value is given as -173.1%.
As to `CCn1nc(C)c2nc(C)nc(NCCc3ccccc3)c21`, the “Percent Effect” value is on record as 35.69%.
On to `Cc1nc2c(c(NCC(c3ccccc3C)N(C)C)n1)CCNC2` (stereo not drawn), for which the “Percent Effect” value is -11.95%.
Consider `FC(F)(F)Oc1cccc(CNC[C@H]2Cn3ccnc3CO2)c1`, for which the “Percent Effect” value is on record as -105.1%.
As for `CN(CC1(CO)CCC1)C(=O)c1cc(COc2ccccc2F)[nH]n1`, the figure is -88.13%; as for `COc1ccc(Cn2nnnc2SCC2CCCN(C)C2)cc1` (stereo not drawn), 58.9%; as for `Cc1cnc(CN2CCN(c3ccnc(-c4ccccc4)n3)CC2)cn1`, -117.9%.
As for `O=C(c1cc(-c2ccn(CC3CC3)n2)n2ccccc12)N1CCOCC1`, the “Percent Effect” value was determined as 67.86%.
In the case of `O=C(CCc1nc2cc(Br)cnc2[nH]1)NCCCN1CCOCC1` it was -51.18%.
Regarding `CC(CO)(NC(=O)NCCc1ccc(Br)s1)C1CC1` (stereo not drawn), the “Percent Effect” value is listed as -76.18%.
As to `Cc1ccc(N(C)C2CCN(C(=O)CCc3ccco3)CC2)nn1`, the “Percent Effect” value is -48.98%.
In the case of `O=C(Cc1n[nH]c(-c2cncc(Br)c2)n1)NCc1cccnc1` it was -11.15%; in that of `Cc1nc(NC(=O)C(C)n2ncc(Br)c2C)sc1C` (stereo not drawn), -53.19%; in that of `COc1c(C)cnc(CN2CCn3c(nnc3C(C)C)C2)c1C`, -75.36%.
In the case of `CC(=O)Nc1nc(C(=O)NCc2ccc(OC(C)C)nc2)cs1`, the “Percent Effect” value turned out to be -75.22%.
As for `CN(C)c1ncc2c(n1)CN(C1CCSCC1)C2=O`, the figure is -103.3%; as for `O=C(O)CN1CCC(c2ccccc2)C1` (stereo not drawn), -52.87%.
In the case of `CN1CC[C@H](N(Cc2ccccc2)CC2CC2)C[C@H](O)C1` it was 80.63%.
As for `Cc1ccc(Cl)c(C)c1NC(=O)N1CCCN(Cc2ccccn2)CC1`, the figure is -12.1%; as for `CC(C)N(C)Cc1cnc2n1CCN(C(=O)c1cccs1)C2`, 60.68%.
`OC(CNc1ncnc2c1CCNCC2)C(F)(F)F` (stereo not drawn): the “Percent Effect” value was -185.3%.
As for `COc1cc(CNC(C)Cn2cccn2)cc(Cl)c1OC.Cl` (stereo not drawn), the figure is -39.22%; as for `COc1ccccc1C(=O)Nc1c(F)c(C(=O)N2CCCC2)nn1C`, -139.8%.
In the case of `CCN1CC2(CC1=O)CN(C(C)=O)CCN(C(=O)NC)C2` (stereo not drawn) it was -42.52%; in that of `Cc1ccc(C)c(Oc2cc(-n3nc(C)c(C#N)c3N)nc(C)n2)c1`, -175%.
As for `CCSCc1cccc(NCc2cccnc2)c1`, the figure is -120.6%; as for `Cc1nc(CN2CCO[C@H]3[C@@H](Oc4ccccn4)CC[C@@H]32)cs1.O=C(O)C(F)(F)F.O=C(O)C(F)(F)F`, -51.07%.
For `CNc1cc(-c2cccc(CN)c2)c2cc[nH]c2n1`, the “Percent Effect” value is listed as -44.1%.
Turning to `Cc1cc(CN(C)C2CCCN(Cc3noc(C)n3)C2)no1` (stereo not drawn), the “Percent Effect” value is listed as -96.62%.
Take `CCN1CCC2(CC1)CC(NCc1ccncc1)c1ccccc1O2.O=C(O)C(F)(F)F.O=C(O)C(F)(F)F.O=C(O)C(F)(F)F` (stereo not drawn): the “Percent Effect” value amounted to 77.69%.
As for `c1c(CN2CCOCC2)nc2n1CCN(C1CCOCC1)C2`, the figure is -53.44%; as for `O=C1CC(c2ccccc2)c2cnn(C3CCCC3)c2N1` (stereo not drawn), -174.4%; as for `CCCC(C)NCc1cccnc1N1CCN(c2ccccn2)CC1` (stereo not drawn), 51.12%.
As for `N#Cc1c(SCCN2CCCCCC2)sc2c(O)cc(O)nc12`, the figure is -30.34%; as for `CSc1cccc(NC(=O)CCC(=O)Nc2nccs2)c1`, -6.233%.
Turning to `CCCc1nnc(N2CCN(Cc3ccccc3OC)CC2)o1`, the “Percent Effect” value was -122.5%.
In the case of `Cc1ccccc1C1(CN)CCOCC1` it was 37.02%.
As for `CN(C)CCn1c(=O)n(C)c(=O)c2ccccc21.Cl`, the figure is -12.02%.
For `O=C(O)C(F)(F)F.O=C(O)C(F)(F)F.c1cnc(N2CCOCC3(CCCN(Cc4cccs4)C3)C2)nc1` (stereo not drawn), the “Percent Effect” value is -21.37%.
In the case of `Cc1ccsc1C(=O)N1CCC2(CC1)C(=O)N(C)CCN2CC1CC1.O=C(O)C(F)(F)F` it was -41.45%; in that of `O=C(C1CC=CC1)N1C[C@H]2CN(Cc3ccncc3)C(=O)[C@H]2C1.O=C(O)C(F)(F)F`, -118.6%.
For the compound `CC(=O)Nc1c(C)noc1/C=C\c1ccc(S(=O)(=O)N2CCCC2)cc1`, the “Percent Effect” value is given as 10.91%.
Regarding `CCn1cc(-c2cc(C(F)F)n3nc(CC(=O)O)nc3n2)cn1`, the “Percent Effect” value is reported as -21.51%.
In the case of `NC(=O)CN1CCC(OCc2ccc(Cl)c(Cl)c2)CC1` it was 33.26%; in that of `CC1c2ncc(CN3CCN(C)CC3)n2CCN1Cc1cnn(C)c1.O=C(O)C(F)(F)F.O=C(O)C(F)(F)F.O=C(O)C(F)(F)F` (stereo not drawn), -76%; in that of `CCN(C)CC1CCN(c2ncc(Br)cn2)C1` (stereo not drawn), -58.14%.
As to `CCC(=O)NCC(CC)Oc1cccc(F)c1` (stereo not drawn), the “Percent Effect” value was -6.3%.
In the case of `O=C(O)C(F)(F)F.c1cnc(NC2COC3(CCN(Cc4ccoc4)CC3)C2)nc1` (stereo not drawn), the “Percent Effect” value was determined as -27.43%.
As for `O=C1CCSCC(C(=O)N2CCC(O)CC2)N1` (stereo not drawn), the figure is -111.3%; as for `Fc1ccc(CN2C[C@@H]3OCCN(CCN4CCCC4)[C@@H]3C2)cc1.O=C(O)C(F)(F)F.O=C(O)C(F)(F)F.O=C(O)C(F)(F)F`, -79.23%.
As for `Cc1nnc(C(NS(=O)(=O)c2cc(F)c(C)cc2F)C(C)C)[nH]1` (stereo not drawn), the figure is -26.37%.
In the case of `Cc1ccc(N2CCC3(CCC(=O)N3Cc3ccncc3)CC2)nn1.O=C(O)C(F)(F)F` it was -132.1%; in that of `O=C(Cc1cccc(Cl)c1)N[C@@H]1CCNC[C@H]1O`, -79.06%.
On to `CN(C)c1nccc(N2CCO[C@H]3CN(Cc4ccsc4)C[C@H]32)n1.O=C(O)C(F)(F)F`, for which the “Percent Effect” value came to 68.45%.
As for `O=C(NCCc1ccccn1)C1=NN(c2ccccc2)C(=O)CN1`, the figure is -38.96%.
In the case of `Cc1cc(C(F)(F)F)nc(CCNC(C)Cn2nc(C)cc2C)n1` (stereo not drawn) it was 25.86%.
As for `O=C(CCc1ccccc1)N1CCCCC1Cn1cccn1` (stereo not drawn), the figure is -77.88%; as for `CC(c1ccc(-n2cncn2)cc1)N(C)Cc1ccccn1` (stereo not drawn), -93.37%.
As to `O=C(c1csc(C2CC2)n1)N1CCCCC1Cn1cccn1` (stereo not drawn), the “Percent Effect” value is recorded as -84.46%.
As for `Cc1cc(NCCNc2cccnc2)nc(-c2ccccc2O)n1`, the figure is -179.2%; as for `CC(C)Nc1ncnc2c1CCN(C(=O)NCc1cccc(F)c1)CC2`, -3.86%.
Consider `CCc1noc(C(C)N(C)CC(=O)Nc2cccc(C)c2C)n1` (stereo not drawn), for which the “Percent Effect” value is reported as -134.7%.
As for `CCOc1ccc(Cl)cc1CCNC(=O)Cn1nc(C)ccc1=O`, the figure is -103.1%; as for `CN1C(Cn2cccn2)C[C@@H]2CN(Cc3cnn(C)c3)CC[C@@H]21` (stereo partly drawn), -48.63%; as for `c1csc(COC[C@H]2CCC[C@]23CN(Cc2ccoc2)CCO3)n1`, 34.38%.
In the case of `Cc1ccc(C2CN(CCS(C)(=O)=O)CCO2)c(C)c1` (stereo not drawn) it was -57.06%; in that of `CC(C)=CCN1CCC2(CC1)CC(=O)N(Cc1cc(F)cc(F)c1)C2`, 74%; in that of `CCN1CCN(S(=O)(=O)c2cc(C)c(C)cc2Br)CC1`, 25.52%.
In the case of `COc1cccc(N2CCC(CNCc3cccc(C#N)c3)C2)c1` (stereo not drawn) it was -60.34%; in that of `CCc1nc(CN2CCCN(C(=O)c3ccco3)CC2)cs1`, -4.304%.
In the case of `Cc1cnn(CC2CCCN2Cc2nnc(C)o2)c1` (stereo not drawn), the “Percent Effect” value was -118.7%.
In the case of `CN1CCN(c2ccccc2NC(=O)NCC[S+](C)[O-])CC1` (stereo not drawn) it was -127.8%; in that of `NC(=O)CCNCc1c(Cl)cccc1N1CCCC1`, 65.52%; in that of `Cc1noc(C(C)NC(=O)[C@@H](C)NC(=O)OC(C)(C)C)n1` (stereo partly drawn), -163.7%.
In the case of `CCN1CCn2c(C)cnc2C12CCN(C(=O)Cc1ccccc1)CC2.O=C(O)C(F)(F)F.O=C(O)C(F)(F)F` it was -58.2%; in that of `Cc1noc(C)c1CN1C[C@H]2CN(Cc3cccc(F)c3)C[C@H]2C1.O=C(O)C(F)(F)F.O=C(O)C(F)(F)F`, 53.22%; in that of `CCc1nc(CN(C)C2CCN(CCCOc3ccccc3)C2)no1` (stereo not drawn), -2.481%.
As for `CC(=O)N1CCN(c2cc(N3CCOCC3)cnn2)CC1`, the figure is -46.73%; as for `COc1cccc(CN2CCCCCC2c2cccs2)c1O` (stereo not drawn), 1.572%.
In the case of `CCC[C@H]1CN(C(=O)c2ccc3[nH]c(CO)nc3c2)C[C@@H]1N`, the “Percent Effect” value is recorded as -26.19%.
As for `CCCNC(=O)CCNC(=O)c1sc2ccc(F)cc2c1C`, the figure is -59.54%.
Turning to `CC1c2cccn2CCN1C(=O)CCc1nc(-c2ccccc2)no1` (stereo not drawn), the “Percent Effect” value was -13.83%.
As for `CN(C)c1cc(C(=O)Nc2cccnc2N2CCSCC2)ccn1`, the figure is -48.21%.
As for `CCN1CCC2(CC1)CC(NCc1cccs1)c1ccccc1O2.O=C(O)C(F)(F)F.O=C(O)C(F)(F)F` (stereo not drawn), the figure is 85.8%.
As for `O=C(CCn1ccccc1=O)N1CCCC(COc2ccc(F)cc2)C1` (stereo not drawn), the figure is -62.32%; as for `Cc1ccnc(NC(=O)CCNC(=O)c2ccccc2Cl)c1`, -154.4%.
